# Vaccinia mCherry: vaccinia inhibition (mCherry reporter) | Vaccinia virus mCherry reporter infection, fluorescence | Potency, µM (top dose mostly 36.5 µM), inactives show at the highest dose activity change, negative = inhibition, actives largely listed as inhibitors | 310,000 compounds, 0.63% hits | AID 720579; calls by dose curve; tested in A549 cells; further: potency means the concentration at half of the fitted maximal effect; nearly all actives have a fitted effect of over 35% in size
# LmPK inhibitor: blocks Leishmania mexicana pyruvate kinase activity; 290,000 compounds, 0.37% hits; Q27686; Potency, µM (titrated, usually from 57.5 µM), for the others: at the top dose activity change, negative = inhibition, most hits filed as inhibitors; purified LmPK, Kinase-Glo ATP luminescence, 1 h; further: potency means the concentration at half of the fitted maximal effect
# Target sequence (Q27686 whole entry, looked up): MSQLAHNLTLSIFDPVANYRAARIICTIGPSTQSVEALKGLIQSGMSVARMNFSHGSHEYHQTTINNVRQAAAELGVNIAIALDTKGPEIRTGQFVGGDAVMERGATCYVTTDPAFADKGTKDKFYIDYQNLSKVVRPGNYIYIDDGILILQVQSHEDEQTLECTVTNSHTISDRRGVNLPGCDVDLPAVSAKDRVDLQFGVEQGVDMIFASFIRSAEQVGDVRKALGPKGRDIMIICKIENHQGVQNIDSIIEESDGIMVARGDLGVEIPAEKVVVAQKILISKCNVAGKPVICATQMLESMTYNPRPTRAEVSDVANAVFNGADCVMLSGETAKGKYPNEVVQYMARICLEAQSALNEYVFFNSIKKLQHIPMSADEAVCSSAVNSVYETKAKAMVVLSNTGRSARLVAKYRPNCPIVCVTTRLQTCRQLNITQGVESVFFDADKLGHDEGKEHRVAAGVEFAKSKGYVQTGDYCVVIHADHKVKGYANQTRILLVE
#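 qHTS format; LmPK 0.1 nM; substrates PEP 0.5 mM and ADP 0.1 mM. One-hour room-temperature incubation, then coupled luciferase luminescence; 0.5 nM enzyme wells mark activation.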
# HCMV inh: blocks human cytomegalovirus replication | HFF cells, HCMV-luciferase reporter, 72 h; active compounds read low | activity change, negative = inhibition, % at 57.5 µM | 410,000 compounds, 4.5% hits; in the data active means activity change below about -60%; inconclusive means no clear call, values can overlap the other calls; inactive means above about -39%
#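 Two compound doses tested in HFFs infected with HCMV-luciferase, MOI 1 PFU/cell, 72 h at 37C. Lysate luminescence read with OneGlo; data normalized against buffer-only and 10uM Salinomycin inhibitor controls.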
# TbPYK inhibitor: blocks Trypanosoma brucei pyruvate kinase; TbPYK enzyme, Kinase-Glo Plus ATP luminescence, 45 min; 410,000 compounds, 0.12% hits; Q57TT1; Potency, µM (titrated, usually from 76.8 µM), for inactives: at the top dose activity, negative = inhibition, actives largely listed as inhibitors; AID 624173; further: potency means the concentration at half of the fitted maximal effect; nearly all actives have a fitted effect of over 50% in size
#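 T. brucei PYK with substrate was exposed to pin-transferred compounds across a concentration series, then started with 130 uM ADP (final). After 45 min at room temperature, Kinase-Glo Plus luminescence was read, normalized and curve-fitted.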
# VACV Venus inh: inhibitors of vaccinia virus (Venus reporter); Vaccinia virus Venus reporter expression, fluorescence; Potency, µM (top dose mostly 36.5 µM), for the others: top-dose activity change, negative = inhibition, most hits filed as inhibitors; 330,000 compounds, 0.46% hits; calls by dose curve; tested in A549 cells; further: potency means the concentration at half of the fitted maximal effect; nearly all actives have a fitted effect of over 30% in size
# * marks the source's active call; other numbers are inactive results; i = inactive; ? = inconclusive; / = no result given. Sampled rows, rich in hits. Any-hit rate of the full collection: about 5%. Unless noted, the call rests on the fitted dose curve; in most records, active means well fitted curve in the direction sought with a large enough effect; inconclusive means small, poorly fitted or top-dose-only effect, or another doubt; inactive means no such curve, though single readings can be large; an effect the other way counts as inactive or inconclusive. On the % scale 0 is the no-effect control and ±100 the full control effect.
SMILES,Vaccinia mCherry,LmPK inhibitor,HCMV inh,TbPYK inhibitor,VACV Venus inh
O=C1/C(=C/c2ccncc2)CCC/C1=C\c1ccncc1,10µM*,-5.8%,-100.4*,-14.0%,11.2µM*
COc1ccc(/C=C/c2ccc3cccc(O)c3n2)c(OC)c1OC,/,0.7%,-93.5*,0.8%,/
COc1cc(OC)c(OC)cc1NC(=O)CC1COc2ccccc2O1 (stereo not given),/,-2.9%,58.4,-2.2%,/
Cc1cc(Oc2ccc(C(F)(F)F)cc2[N+](=O)[O-])c2c3c(c(=O)oc2c1)CCC3,i,-1.9%,-16.1,1.1%,-3.2%
COc1ccc(N/C(C)=C2/C(=O)C(=O)N(CCO)C2c2ccc([N+](=O)[O-])cc2)cc1 (stereo not given),/,-1.9%,-98.9*,5.3%,-2.2%
CN(C)S(=O)(=O)c1ccc(NC(=O)CSc2nc3ccccc3n2-c2ccccc2)cc1,?,-2.0%,?,3.7%,-21.1%
COc1ccc(NS(=O)(=O)c2ccc(OC)c(N(C)S(=O)(=O)c3ccc(Cl)cc3)c2)cc1,?,2.5%,-90.1*,1.4%,?
COc1ccc(N2CCN(c3nc(NCCc4ccc(OC)c(OC)c4)nc(OC)n3)CC2)cc1,-27.5%,5.7%,-89.7*,-10.6%,?
COc1cccc(/C=C/c2ccc3cccc(O)c3n2)c1,?,-10.1%,-94.5*,9.5%,-11.5%
CCn1c(CCCCc2n[nH]c(=S)n2CC)n[nH]c1=S,/,2.6%,16.9,-23.1%,/
Cc1sc2ncnc(NCC(O)c3ccc([N+](=O)[O-])cc3)c2c1C (stereo not given),-3.7%,3.0%,-78.5*,-4.0%,-12.4%
O=S(=O)(NCC1CCCO1)c1ccccc1 (stereo not given),/,-6.4%,34.4,5.2%,/
COCC(C)n1c(C)cc(C(=O)COC(=O)c2cccn2C)c1C (stereo not given),/,/,-75.9*,-0.3%,/
ClCCN(CCCl)c1ccc(C2=NCCc3ccccc32)cc1,?,/,-73.7*,-0.3%,-22.9%
CN(c1ccccc1)S(=O)(=O)c1ccc(C(=O)OCC(=O)NC(N)=O)cc1,/,1.2%,-20.8,3.6%,/
O=C(c1cccc(S(=O)(=O)N2CCc3ccccc3C2)c1)N1CCN(c2ccc(O)cc2)CC1,?,0.7%,-65.5*,?,-29.7%
O=C(CCl)Nc1cccc(Oc2ccccc2)c1,-5.7%,1.5%,-97.1*,-1.5%,-1.8%
CCCCCn1c(=O)[nH]c2cc(C(=O)N3CCN(c4ccc(C(C)=O)cc4)CC3)ccc2c1=O,i,-2.9%,-74.0*,-1.6%,-9.4%
COc1ccc(N(C)C(=O)Nc2ccc3nsnc3c2)cc1,i,-2.7%,-32.0,-6.4%,-18.7%
CN(Cc1nccs1)C(=O)c1cc(COc2cccc3cnccc23)on1,/,7.3%,-75.3*,2.1%,/
CC(C)c1ccc([C@@H]2O[C@H](CCc3ccccc3)Cc3[nH][nH]c(=O)c32)cc1,6.8%,/,-11.2,-5.0%,4.7%
CN(C)S(=O)(=O)c1cccc(NC(=O)CSc2nc3ccccc3n2-c2ccccc2)c1,?,2.4%,-87.6*,-6.7%,?
COC1=C(Nc2ccc(O)cc2)C(=O)c2ccccc2C1=O,14.1µM*,-20.2%,-13.6,-20.3%,15.8µM*
COC(=O)Nc1nc2ccc(SC(C)C)cc2[nH]1,?,/,-81.7*,8.5%,?
S=C(Nc1cc(Cl)ccc1Oc1ccccc1)N1CCN(c2ccccn2)CC1,i,-1.9%,-77.7*,-6.0%,-26.8%
SMILES,Vaccinia mCherry,LmPK inhibitor,HCMV inh,TbPYK inhibitor,VACV Venus inh
O=C(c1cnc2n(c1=O)CCS2)N1CCCc2ccccc21,-12.9%,-2.3%,29.0,-7.1%,-12.9%
CC1(C(=O)Nc2ccc3c(c2)OCO3)CCN1Cc1csc2ccccc12 (stereo not given),-1.8%,/,-20.0,-8.2%,-13.2%
Cc1ccc(-c2csc3ncnc(Sc4nnnn4C4CC4)c23)cc1,-24.1%,/,/,/,-28.2%
CC(C)COC(=O)N(C)C[C@H]1OCc2cn(nn2)CCCC(=O)N([C@@H](C)CO)C[C@@H]1C,27.9%,/,-17.7,1.5%,3.0%
COc1ccc(-c2nn(-c3ccccc3)cc2C(=O)NC(=S)NNC(=O)c2ccncc2)cc1,/,15.3%,-91.7*,2.2%,/
CCN(CC)S(=O)(=O)c1ccc(N2CCOCC2)c(NC(=O)c2cccc3ccccc23)c1,-15.0%,1.2%,-22.9,2.1%,-15.2%
COc1cc(C2CC(=O)N3CN(c4ccccc4C)CSC3=C2C#N)cc(OC)c1OC (stereo not given),/,-2.6%,1.3,/,/
CC(C)CCOc1cccc(OCC(=O)Nc2ccncc2)c1,-22.5%,0.9%,-76.8*,-5.5%,2.7%
CCOCCCNCc1cc(Br)ccc1OCc1ccccc1,-10.4%,-0.3%,-33.5,0.7%,-0.8%
CCOc1ccc(N2CC(C(=O)Nc3ccc(F)cc3F)CC2=O)cc1 (stereo not given),-6.3%,-6.6%,-101.6*,-2.8%,-1.6%
COc1ccc2[nH]cc(CCN=C(NC(=O)c3ccccc3OC)Nc3nc(C)cc(C)n3)c2c1,?,/,-95.8*,3.3%,-25.4%
O=C(CO/N=C/c1ccccc1)N1c2ccccc2Oc2ccccc21,2.0%,2.0%,-98.9*,-2.4%,-0.9%
CCCc1ccc2oc(C(=O)N3CCN(CC(=O)NC(C)C)CC3)c(C)c2c1,/,0.7%,9.1,9.8%,/
COc1cc(-c2cc(C(=O)Nc3ccc(S(=O)(=O)NCc4ccco4)cc3)c3ccccc3n2)cc(OC)c1OC,?,1.7%,-63.2*,0.0%,-28.4%
CCN(CC)S(=O)(=O)c1ccc2oc(SCC(=O)NC3CC3)nc2c1,17.8µM*,-3.1%,33.9,-10.0%,?
CC(C)Cn1c(SC(C)C(=O)Nc2ccc3c(c2)OCCO3)nc2ccccc2c1=O (stereo not given),-4.8%,3.1%,?,1.2%,-9.2%
CCOc1cc(C#N)c(NC(=O)c2cccc(S(=O)(=O)N3CCOCC3)c2)cc1OCC,-1.2%,/,-5.8,4.0%,-11.1%
Cn1cccc1C(=O)OCC(=O)N1CCc2ccccc21,/,/,17.5,0.0%,/
CCOc1ccc(N2CC(C(=O)Nc3ccc4c(c3)OCO4)CC2=O)cc1 (stereo not given),-8.1%,1.1%,-64.0*,-1.0%,-2.1%
Cn1nnnc1N=N/C(=N/Nc1ccccc1)c1ccccc1,?,-19.0%,-85.7*,-9.1%,-29.4%
CCc1ccc(NC(=O)NNC(=O)c2ccc3ccccc3c2O)cc1,/,4.3%,-82.3*,-2.2%,/
Cc1ccc(-n2nnc(-c3nsc(NC(=O)c4ccc(C)c(C)c4)n3)c2C)cc1,i,/,-0.1,1.9%,-21.4%
Cc1ccc(-c2n[nH]c(=S)c3ccccc23)cc1S(=O)(=O)NCC1CCCO1 (stereo not given),-12.5%,-1.8%,-62.9*,?,6.0%
